Test results taken from the supplement of paper PMC4466236.
The full ranking holds about 33,000 sequences; the median of “E-score (dimensionless, -0.5 to 0.5)” is about -0.058, and the highest 2% start at about 0.35. What follows is part of a selection rich in the highest values, with near analogues and random picks from the rest.

test system: MvaT; assay: PBM 8-mer E-score (mean of HK and ME arrays) (E-score (dimensionless, -0.5 to 0.5)); higher = stronger relative binding preference
Experimental: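 Protein binding microarray: GST-tagged full-length MvaT (P. aeruginosa PAO1) bound to two universal double-stranded 60-mer arrays (ME and HK), each with a constant 25-mer primer and a variable 35-mer region covering all 8-mers. The 8-mer E-score (rank-based, range -0.5 to 0.5, >0.45 = specific binding) is the mean of the two arrays.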

| Sequence | PBM 8-mer E-score |
| --- | --- |
| AAATAAGT | 0.38 |
| ACTTATTG | 0.29 |
| CATACGGC | -0.244 |
| ATAAATAC | 0.362 |
| AGAGATGC | -0.101 |
| AGTACCGC | -0.108 |
| GTTAAAGA | 0.11 |
| GCTAATCA | 0.0157 |
| CGGTAAAC | 0.0615 |
| ACAATATA | 0.425 |
| GGAATTAC | 0.149 |
| AGGCCGAG | -0.0711 |
| GCTATGGA | -0.0686 |
| CAATTATC | 0.264 |
| ACATCTTC | 0.185 |
| AATATCTC | 0.253 |
| GCCGATGA | -0.199 |
| AATATACC | 0.324 |
| CCTATTTC | 0.0116 |
| GGATATAA | 0.307 |
| CTTTTTAA | 0.213 |
| CCGGTGAA | -0.0479 |
| ATGTATTC | 0.152 |
| AATAAAGA | 0.344 |
| GCTAATTA | 0.352 |
| CTAACTTC | 0.168 |

| Sequence | PBM 8-mer E-score |
| --- | --- |
| AAAACTGA | 0.0579 |
| GTGAACCA | -0.139 |
| TGCCGGCA | -0.0619 |
| AATGTAAG | 0.293 |
| ATATTGTG | 0.251 |
| TAGGGCAA | -0.0392 |
| ATATAAAA | 0.431 |
| CTAATCAG | -0.0597 |
| CCTTATTA | 0.292 |
| GGACAGTA | -0.0349 |
| CGGTACTA | -0.0157 |
| GATAAATC | 0.137 |
| CTAACTTA | 0.379 |
| AATGTAAT | 0.365 |
| AAAATAGA | 0.173 |
| GACGTTGC | -0.0956 |
| ATGATAAT | 0.292 |
| ATATAGTA | 0.399 |
| AAGCTTTA | 0.0937 |
| AGTCCAAT | 0.0865 |
| AAATCAGC | 0.0494 |
| GAAACTTA | 0.235 |
| ACTTTTAC | 0.211 |
| ATGGGTAC | -0.0802 |
| ATTTTCGA | 0.0907 |
| AGTTAAAA | 0.37 |

| Sequence | PBM 8-mer E-score |
| --- | --- |
| AGTCCGAG | -0.29 |
| CGTATTAC | 0.17 |
| AACTAATT | 0.401 |
| TGGTGCAA | 0.0798 |
| TAAAATAA | 0.438 |
| ACTTAATC | 0.187 |
| AGAGTTCG | 0.00443 |
| ATAAAAAG | 0.348 |
| AGTTCTGA | 0.144 |
| AAGTGACT | 0.00519 |
| AACATACA | 0.36 |
| CTTATAAA | 0.377 |
| ACTCCTGA | -0.0172 |
| ATCACGGG | -0.203 |
| CAATTACA | 0.288 |
| GTGTTAAC | 0.219 |
| ACCCGGGA | -0.218 |
| CACGTGCA | -0.0519 |
| ATATTTGC | 0.351 |
| CTGAAAAG | -0.0791 |
| GATTTAAA | 0.395 |
| CCGCAAAG | -0.132 |
| AAAGGTCA | -0.0376 |
| AGAGGCTG | -0.304 |
| AAGTTAAT | 0.385 |
| CGCGCTTC | -0.107 |

| Sequence | PBM 8-mer E-score |
| --- | --- |
| GCTGTAAC | 0.00489 |
| AAGTTACA | 0.264 |
| AAAAAAAT | 0.227 |
| GATTATGA | 0.0705 |
| TTAATAAA | 0.432 |
| ACAGGTCG | -0.216 |
| GAAATATA | 0.408 |
| TAATTTAA | 0.457 |
| CAATATTC | 0.226 |
| CGTTGTAC | -0.0465 |
| ATAAAATA | 0.427 |
| ATATTTTG | 0.319 |
| GAAATTAC | 0.247 |
| GAAATAAC | 0.3 |
| GATTTAGC | 0.024 |
| CTCGTCGC | -0.208 |
| GGAGTCAA | -0.134 |
| AGCTGAGC | -0.262 |
| AATTATGT | 0.366 |
| ATTATCTC | 0.157 |
| GTCAATTA | 0.164 |
| ACCTTGCG | -0.0997 |
| ATTTATCC | 0.286 |
| GCATTTAA | 0.326 |
| AAAATTAC | 0.149 |
| TCTTTAAA | 0.227 |

| Sequence | PBM 8-mer E-score |
| --- | --- |
| GACATTAA | 0.222 |
| CTTGCAAG | 0.114 |
| GTAAGCGA | 0.0773 |
| AAATTACC | 0.212 |
| ATATTTAG | 0.342 |
| GTCATAAC | 0.0325 |
| TATAATAA | 0.477 |
| AATTCTGG | 0.076 |
| AAGTACTA | 0.257 |
| TATAAGAA | 0.369 |
| AATATTCT | 0.36 |
| AAATAGGA | -0.0215 |
| AGGATAAG | 0.0764 |
| ATTAAACC | 0.249 |
| CCGTGCGA | -0.193 |
| AGTTAACG | 0.204 |
| GGTCCGAA | -0.0643 |
| CCAGGCAC | -0.347 |
| TCTGAGAA | -0.0369 |
| ACGTAAAC | -0.0262 |
| AAGTTATA | 0.442 |
| AAACATAT | 0.361 |
| AATTAAAA | 0.373 |
| ATTATAAA | 0.462 |
| ATCTACTG | 0.0718 |
| CGGTGCTA | -0.21 |

| Sequence | PBM 8-mer E-score |
| --- | --- |
| ACACAGGC | -0.0277 |
| GCTATATA | 0.402 |
| ACAGGCCG | -0.147 |
| AGAGGTCA | -0.266 |
| ACAATACG | 0.0961 |
| GCCCGCGA | -0.31 |
| ACGGCAAC | -0.107 |
| ACACATTA | 0.355 |
| CTACCTAC | -0.00994 |
| CGGTAAGC | -0.0976 |
| CTAAATAC | 0.232 |
| ACTTATTC | 0.229 |
| TGATTAAA | 0.27 |
| AAAAATTT | 0.298 |
| GCGTGTAC | -0.107 |
| CCCTTTCC | -0.188 |
| ACACAAAT | 0.237 |
| CATATTTC | 0.26 |
| GGGTTCAC | -0.111 |
| CCTGGGCC | -0.238 |
| AACTAAAG | 0.202 |
| AGAAATAC | 0.157 |
| TACGTGCA | 0.0131 |
| GTAAAAAA | 0.137 |
| ACTTTATA | 0.39 |
| CAAGCACG | -0.238 |

| Sequence | PBM 8-mer E-score |
| --- | --- |
| AGTAGGAT | -0.047 |
| ATGTGGGA | 0.0305 |
| GAATTTAA | 0.264 |
| GCTTATAA | 0.418 |
| GATTATGC | 0.148 |
| ATTAAGAA | 0.282 |
| AAATTAAT | 0.426 |
| ATTCGGTG | -0.00558 |
| GAGTTAAC | 0.254 |
| AATATAAT | 0.449 |
| GTATTTCA | 0.223 |
| CTCGCCTA | 0.0159 |
| CATGGAGC | -0.21 |
| CCTAATGA | -0.254 |
| AGCTCGGA | -0.141 |
| GATTATAA | 0.41 |
| GAAACAAA | 0.271 |
| AACCAGGC | -0.183 |
| ACGGCAGA | -0.166 |
| AGTATTTA | 0.33 |
| CAGTATTA | 0.289 |
